Many of the other results were omitted from the sample, so hits are more common in it than they were.
Pf Dd2 growth: blocks in vitro growth of P. falciparum Dd2. AID 1347417. 4.3% of 120,000 active. Potency, µM (titrated, usually from 28.9 µM), inactives show at the highest dose activity, negative = inhibition, actives largely listed as inhibitors. P. falciparum Dd2 growth, SYBR Green, 72 h; active = well fitted inhibition curve with a large enough effect;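 also: plate controls were DMSO vehicle for no effect and reference drug for full effect; nearly all actives have a fitted effect of over 65% in size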
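Readout: SYBR Green fluorescence, 485 nm excitation, 535 nm emission, after ~16 h lysis at 37C. Before that, Dd2-infected red cells (2.5% hematocrit) grew 72 h with compound, 29 uM top final concentration.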
* marks the source's active call; other numbers are inactive results; i = inactive; [ ] = remark or other dose. Potency is read from the fitted curve at half-maximal effect.

SMILES	Pf Dd2 growth
COCC1CN(C(C)=O)CC12CCN(Cc1ccccc1C)CC2 (stereo unspecified)	-1%
CCCS(=O)(=O)N1CCC(C(=O)N2CCCCCCNC(=O)CC2)CC1	-6%
CNC(=O)c1cc(Nc2nnc(-c3ccc(O)cc3)c3ccccc23)ccc1OC	i
CC(=O)N[C@@H]1CN(Cc2ccc(OC(C)C)cc2)C[C@H]1CO	21%
CCN(CC)C(=O)Cn1c(C)ccc(NS(=O)(=O)c2ccc(C)cc2)c1=O	9%
Cc1ccc(CN2CCCCCNC(=O)[C@@H]3CCC[C@@H]32)s1	-17%
COc1ccc(S(=O)(=O)c2c(O)c(C)cc(NC(=O)c3ccccc3)c2C(C)C)cc1	i
CN1CCC(NCc2nc3c(n2Cc2ccccc2)C(=O)N(CCOc2ccccc2)CCN3)CC1	-29%
O=C(Nc1cnc(-c2ccc(F)cc2)nc1)c1ccco1	i
CC(C)CN1C(=O)N(CC(=O)N(C)Cc2ccon2)C(=O)C12CCNCC2	1%
O=C1c2ccccc2-c2onc3c(Br)cc(NC4CCCCC4)c1c23	-4%
CCOc1ccccc1NC(=O)Nc1ccc2nc(N3CCN(C)CC3)cc(C)c2c1	0.45µM*
O=C(O)c1cccc2c1CCN2S(=O)(=O)c1ccccc1F	-25%
O=C(O)c1ccc2c(c1)N(C(=O)c1ccc(F)cc1)CC2	-8%
C[C@@H](NC(=O)Nc1ccccc1)c1onc(-c2ccc(F)cc2)c1C(=O)O	-14%[44.1 µM]
CC1=C[C@@H](CNCc2ccc(C#N)cc2)[C@H](C(C)C)C[C@H]1Cc1nnc(-c2cccnc2)o1	-19%
Cc1noc(C)c1CN1CCCN(S(=O)(=O)c2ccccc2)CCC(=O)NCC1	-2%
Cn1nc2n(c1=O)CCC(N)CC2 (stereo unspecified)	30%
O=C(Cc1ccccc1F)N1CCC2(CC1)N(c1ccccc1)C(=O)CS2(=O)=O	-40%
O=C(CCc1cc2ccccc2[nH]c1=O)NCCN1CCc2ccccc2C1	3.2µM*
O=C1NCc2ccccc2CC12CCCN2Cc1ccc(F)cc1F (stereo unspecified)	0%
O=C(c1ccc(N2CCC(O)CC2)nc1)N1CCC(Oc2cccnc2)CC1	-29%
C#CCO[C@@H]1CCN(S(=O)(=O)c2cccs2)[C@H](C(=O)N[C@H](C)C(N)=O)C1	14%[44.1 µM]
CCOCCOc1cccc(C(=O)N2C[C@H](C3CC3)[C@@H](N)C2)c1	-8%
O=C(Nc1ccc2c(c1)OCO2)C1CCc2sc(C(=O)N3CCCC3)cc2C1 (stereo unspecified)	i
SMILES	Pf Dd2 growth
OCc1cc(CC2(NCc3ccc(CO)o3)COC2)no1	19%[44.1 µM]
CS(=O)(=O)N(C1CC1)C1CCOC2(CCN(C(=O)c3cc(F)ccc3F)CC2)C1 (stereo unspecified)	-24%
O=C1COc2ccc(-c3cn[nH]c3)nc2CN1Cc1ccc(C(F)(F)F)cc1	i
O=C(NCCCN1CCCC1=O)C1Cn2cccc2C(=O)N1Cc1cccnc1 (stereo unspecified)	4%
O=C(NC1CC1)[C@@H]1CN(Cc2ccncc2F)C[C@H]1CO	-1%
CC1(C)CN(C(=O)Cn2cc(C(F)(F)F)ccc2=O)C[C@]1(C)O	-6%
Cc1cc(OCC(=O)Nc2cc(-c3nc4ncccc4o3)ccc2C)ccc1Cl	10µM*
COc1cccc(CN2CCC3(CC2)CC(O)CCO3)c1OC (stereo unspecified)	-13%
COc1cccc(-c2cc(-c3ccc(=O)[nH]c3)c3cncn3c2)c1	i
CC(C)CCNC(=O)C1c2ccccc2C(=O)N(Cc2ccccc2)C12CCCC2 (stereo unspecified)	-16%
CCCS(=O)(=O)N1CCC2(CC1)C(OC)CN2c1cccc(F)c1 (stereo unspecified)	i
CCCN1CCN(C(=O)CN2CC3CC(C2)[C@H]2CCCC(=O)N2C3)CC1 (stereo partly specified)	-18%
Cc1ccc(CN2C[C@H]3CN(Cc4ccc(C(=O)O)cc4)CCN3C2=O)cc1	i
O=C1NC(=NC2CCCCC2)C2(CCN(CC3CCCCC3)CC2)N1c1cccnc1	5%
O=C(NCc1ccco1)c1ccc2c(c1)N(Cc1ccc(Cl)cc1)C(=O)c1ccccc1S2	-7%
Cc1nc(Nc2ccc(Cl)cc2)cc(-c2ccccc2)n1	8.9µM*
COc1ccc(CCNC(=O)c2cc3c(=O)[nH]c(C)cn3n2)cc1OC	i
Cc1cccn2c(=O)c3cc(C#N)c(=O)n(-c4nnc(SCc5ccc(Cl)cc5)s4)c3nc12	8.9µM*
CCc1ccccc1Nc1nn2c(=O)c3ccc(C(=O)NCc4cccs4)cc3nc2s1	14µM*
Cc1noc(-c2cccc(OC3CN(S(=O)(=O)c4c(C)nn(C)c4C)C3)c2)n1	45%[5.79 µM]
CS(=O)(=O)N1CCCCCCNC(=O)[C@@H]2CCC[C@@H]21	19%
C[C@H]1CN(C(=O)c2nn(C)c3ccccc23)C[C@@H]1c1nc(-c2ccncc2)no1	i
COc1cc2c(cc1OC)C(CNC(=O)c1cccs1)N(C(=O)Nc1ccccc1)CC2 (stereo unspecified)	8.9µM*
CO[C@H]1[C@H](NC(=O)Cc2ccccc2C)c2ccccc2C12CCNCC2	0%
O=C1[C@@H]2C[C@@H](CN2C(=O)C2CC2)Oc2ccccc2N1Cc1ccc(OC(F)(F)F)cc1	i
SMILES	Pf Dd2 growth
CC(=O)N(C1CC1)C1CCOC2(CCN(C(=O)NCc3ccccc3)CC2)C1 (stereo unspecified)	-8%
CS(=O)(=O)N1CCC(c2nccn2Cc2ccncc2)CC1	18%
CCOC(=O)c1cnc2ccc(C)cc2c1NCCc1ccc(OC)c(OC)c1	8.9µM*
CCOC(=O)C1(Cc2ccc(F)cc2)CCCNC1 (stereo unspecified)	2.8µM*
CCCCNc1ncc(C(=O)O)c(COC)n1	i
CCOC(=O)C1(Cc2ccccc2C)CCCN(Cc2nccn2CC)C1 (stereo unspecified)	10µM*
O=C(CN1CCN(Cc2cnc(-c3ccccn3)nc2)CC1)N1CCCC1	26%
COCCOc1ccc2c(n1)CCN(C(=O)Cc1ccccc1C)C2	28%
COc1cncc([C@@H](NC(=O)Cc2cn3ccsc3n2)C2CC(O)C2)c1 (stereo partly specified)	-23%
COCCN1CCCN(C(=O)c2ccc(F)c(F)c2)c2ccccc21	i
Cc1ccc(CN2CCCCCCNC(=O)CC2)s1	i
O=C(NCc1ccccc1)C1CCC(=O)N1C1CCN(C(=O)c2ccc3c(c2)OCO3)CC1 (stereo unspecified)	10%
CNC(=O)c1cccc(-c2cnc(Nc3ccccc3)c3c2CCO3)c1	-23%[44.1 µM]
Cc1cccc(NC(c2ccccc2C)c2ccc3ccc(C)nc3c2O)n1 (stereo unspecified)	5µM*
CCCCc1nn(CC(=O)NCc2nc3c(s2)CCCC3)c(=O)n1CC	5%
Cc1ccc(CN2CCc3oc(C)c(C(=O)N4CCC(C(N)=O)CC4)c3C2)cc1	-20%
O=C(NCc1ccccc1F)c1ccc2c(c1)CN(CC1=Cc3ccccc3OC1)CCO2	-3%
O=c1c(S(=O)(=O)c2ccc(Cl)cc2)cn(Cc2ccc(F)cc2)c2ccc(F)cc12	11µM*
CC(C)CCN1CCCC2(C1)C(=NC1CCCC1)NC(=O)N2c1cc(F)cc(F)c1 (stereo unspecified)	10µM*
COCc1cc(CNC(=O)Cn2ncc3ccccc3c2=O)[nH]n1	-1%
O=C(NCc1cccc(Cl)c1)C(=O)Nc1ccc2nc3n(c(=O)c2c1)CCCCC3	29%
CC(C)Cc1cc(C[C@@H]2C[C@H](NC3CCOCC3)C2(C)C)no1	i
Cc1cccc(NC(=O)N2C[C@@H](F)C[C@H]2C(=O)N2CCc3ccccc3C2)c1	25%

Screens as filed in PubChem.
